The nature of experiment [1]: antimalarial activity against Dd2 strain (AID 2302;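 active = growth inhibition above 50% at the single 2 µM test dose, taken to imply half-maximal potency below 2 µM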;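 note: 0% = DMSO untreated growth and 100% = chloroquine plus artemisinin killed control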). The note with it: P. falciparum Dd2 in RBCs, LDH growth readout, 72 h; at 2 µM; stronger effect = higher value.
Experiment [2] is described as follows: human hepatoma cell viability loss – ATP luminescence, cytotoxicity control for P. falciparum antimalarial project, primary screen (AID 2303;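 active = inhibition above 50%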;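 note: 0% = DMSO wells and 100% = digitonin-killed cells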). Conditions: HepG2 viability, 24-48 h, at 10 µM, stronger effect = higher value.
The target of experiment [3] is L-lactate dehydrogenase (Plasmodium falciparum (isolate CDC / Honduras)) (UniProt Q27743). In words: PfLDH activity inhibition – cell lysate, 3D7 strain, counter-screen for P. falciparum growth inhibition project (AID 2304).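 Note: 0% = vehicle and 100% = reference inhibitor.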 Conditions: P. falciparum 3D7 crude extract, LDH APAD/NBT absorbance; at 2 µM; stronger effect = higher value.
Experiment [4] can be described thus: inhibition of 3D7 malaria parasite growth – strain 3D7 (AID 2306).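 Note: 0% = DMSO wells and 100% = chloroquine plus artemisinin control wells.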 The note with it: P. falciparum 3D7 erythrocytic growth, LDH absorbance, 72 h; at 2 µM; stronger effect = higher value.
For experiment [5], the target named is Calcium-dependent protein kinase 1 (Plasmodium falciparum (isolate 3D7)) (UniProt P62344). In words: PfCDPK1 kinase inhibitors, biochemical, TCAMS library (AID 1159585; cut-off not given, nearly all actives have IC50 up to about 0.98 µM;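 note: inhibitors leave more ATP so luminescence rises with inhibition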). Conditions: recombinant PfCDPK1, Kinase-Glo ATP depletion luminescence.
For experiment [6], the target named is Plasmodium falciparum protein kinase 6 (PK6, PF3D7_1337100) (UniProt Q8IDW1). The experiment is described as follows: PfPK6 kinase inhibitors, biochemical, TCAMS library (AID 1159586). The note with it: recombinant PfPK6, Kinase-Glo ATP depletion luminescence.
Experiment [7] concerns the target Protein kinase 7 (PK7), Plasmodium falciparum 3D7 (PF3D7_0213400) (UniProt Q7YTF7). In words: inhibition of Plasmodium PK7 catalytic activity – biochemical, TCAMS antimalarial set, Kinase-Glo luminescence (AID 1159587). Conditions: recombinant PfPK7, Kinase-Glo ATP depletion luminescence.
For experiment [8], the target named is Calcium-dependent protein kinase 4 (Plasmodium falciparum (isolate 3D7)) (UniProt Q8IBS5). The experiment is described as follows: PfCDPK4 kinase inhibitors, biochemical, TCAMS library (AID 1159588; cut-off not given, nearly all actives have IC50 up to about 0.91 µM). Conditions: recombinant PfCDPK4, Kinase-Glo ATP depletion luminescence.
A short description of experiment [9]: compounds altering circadian rhythm period length – cell-based, LOPAC library, luminescence reporter (AID 2774).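 Note: values are relative to mean of DMSO wells on each plate.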 Conditions: circadian reporter cells, at 7 µM, actives lie on both sides.
Experiment [10] relates to Hepatitis C virus NS3 helicase. The experiment is described as follows: blockers of NS3h binding to ssDNA – biochemical, fluorescence polarization, LOPAC1280 library, primary screen (AID 687035; in the data active = inhibition above about 37%). Conditions: Purified HCV NS3 helicase, Cy5-dT15 ssDNA binding fluorescence polarization; stronger effect = higher value; concentration not given here.
Experiment [11] can be described thus: compounds altering Cy5-DNA-NS3h complex signal – biochemical, LOPAC1280, artefact control for HCV NS3 helicase inhibitor project (AID 687037). Conditions: Cy5-DNA-NS3h complex fluorescence interference counterscreen.
Experiment [12] concerns Aerobactin synthetase IucA (Klebsiella pneumoniae). In words: inhibition of K. pneumoniae IucA enzyme – biochemical, Tocris library, absorbance (AID 1345561).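 Note: 100% = enzyme without compound and 0% = no enzyme.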 The note with it: purified IucA enzyme assay, absorbance (OD) read-out; stronger effect = lower value;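 tested at 8 µM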.
Experiment [13] is described as follows: viability loss in pontine glioma line – cell-based, SU-DIPG-XIII, MIPE4.0, CellTiter-Glo, qHTS, dose response (AID 1347061; cut-off not given, nearly all actives have AC50 up to about 37 µM;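 note: cells exposed to compound for 48 hours before readout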). The note with it: CellTiter-Glo ATP luminescence.
Experiment [14] can be described thus: viability loss in pontine glioma line – cell-based, JHH-DIPG-1, MIPE4.0, CellTiter-Glo, qHTS, dose response (AID 1347062; cut-off not given, nearly all actives have AC50 up to about 27 µM). Conditions: JHH-DIPG-1 viability, CellTiter-Glo ATP luminescence.
A short description of experiment [15]: viability loss with induced miR-34 in A549 – imaging, A549 dox-inducible miR-34, nuclei and caspase counts, primary screen (AID 1347080;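 active = compounds whose cell count with miR-34 switched on is under 0.7 times the count with it off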). Conditions: A549 miR-34 inducible, Hoechst nuclei count, 48 h.
Experiment [16] is described as follows: MELAS cybrid and Rieske KO viability enhancers – cell-based, MELAS cybrids, Rieske KO mouse fibroblasts, CellTiter-Glo, primary screen (AID 1508586;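 active = mean z-score across replicates of 1.96 or higher in either the MELAS or the Rieske mutant cell line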;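 note: z relative to plate mean and SD of compound and empty wells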). Conditions: low glucose.
Experiment [17] is described as follows: galactose survival enhancers in mitochondrial complex I cybrids – cell-based, galactose medium, ATP luminescence, primary screen (AID 1645843;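 active = z-score of at least 1.8 in each of two replicates, scored against plate mean and spread of sample wells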;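 note: positive z means more ATP and so rescue of galactose-driven cybrid death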). Conditions: complex I mutant cybrid cells, 72 h, stronger effect = higher value.
The mark [18] stands for this setting: stronger effect = lower value, cell number ratio, induced over uninduced.
The mark [19] stands for this setting: measured here: relative caspase fold change +Dox/-Dox.
[20] abbreviates: measured here: total cells with miR-34 induction, stronger effect = lower value.
[21] abbreviates: measured here: total cells without miR-34 induction.

Several values for one entry are separate records, joined by “and”; a condition that tells them apart may be missing. Identical values can stand only once. Inconclusive results are not listed. For some assays here: Measured potencies and affinities stand elsewhere. Activity calls are given as the source filed them. Unless noted, the rule behind the calls is not given here.

Chain of Calcium-dependent protein kinase 1 (Plasmodium falciparum (isolate 3D7)) (P62344 whole entry, looked up): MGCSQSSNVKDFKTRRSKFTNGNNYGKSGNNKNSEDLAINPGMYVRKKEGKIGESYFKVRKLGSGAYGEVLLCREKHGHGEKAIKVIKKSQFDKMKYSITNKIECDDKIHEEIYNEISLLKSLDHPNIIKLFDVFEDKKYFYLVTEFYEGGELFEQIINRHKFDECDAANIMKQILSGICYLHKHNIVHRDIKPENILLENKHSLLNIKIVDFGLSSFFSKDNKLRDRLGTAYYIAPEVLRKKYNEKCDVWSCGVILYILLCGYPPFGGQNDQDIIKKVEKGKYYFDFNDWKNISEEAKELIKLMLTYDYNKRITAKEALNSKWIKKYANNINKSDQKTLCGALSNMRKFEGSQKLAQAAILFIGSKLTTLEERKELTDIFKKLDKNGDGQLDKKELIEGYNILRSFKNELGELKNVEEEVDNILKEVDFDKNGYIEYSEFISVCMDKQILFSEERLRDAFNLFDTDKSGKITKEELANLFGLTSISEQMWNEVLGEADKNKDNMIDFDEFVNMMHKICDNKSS
Chain of Plasmodium falciparum protein kinase 6 (PK6, PF3D7_1337100) (Q8IDW1 1-305): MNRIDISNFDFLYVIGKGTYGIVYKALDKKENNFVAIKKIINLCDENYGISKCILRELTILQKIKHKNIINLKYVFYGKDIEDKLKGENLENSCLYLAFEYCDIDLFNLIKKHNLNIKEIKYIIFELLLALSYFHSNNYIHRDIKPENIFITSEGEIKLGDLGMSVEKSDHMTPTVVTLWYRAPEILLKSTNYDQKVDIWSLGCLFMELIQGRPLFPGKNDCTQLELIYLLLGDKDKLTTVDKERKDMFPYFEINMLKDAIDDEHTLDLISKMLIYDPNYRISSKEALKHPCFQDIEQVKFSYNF
Chain of L-lactate dehydrogenase (Plasmodium falciparum (isolate CDC / Honduras)) (Q27743 whole entry, looked up): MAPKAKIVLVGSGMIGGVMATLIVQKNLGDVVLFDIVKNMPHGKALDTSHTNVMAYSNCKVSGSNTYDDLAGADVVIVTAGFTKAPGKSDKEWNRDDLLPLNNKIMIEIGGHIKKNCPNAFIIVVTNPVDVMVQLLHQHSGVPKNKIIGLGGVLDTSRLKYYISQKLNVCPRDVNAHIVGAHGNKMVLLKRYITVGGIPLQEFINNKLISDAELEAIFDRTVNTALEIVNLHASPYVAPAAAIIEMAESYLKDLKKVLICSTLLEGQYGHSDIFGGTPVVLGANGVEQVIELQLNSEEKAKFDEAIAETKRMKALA
Chain of Calcium-dependent protein kinase 4 (Plasmodium falciparum (isolate 3D7)) (Q8IBS5 whole entry, looked up): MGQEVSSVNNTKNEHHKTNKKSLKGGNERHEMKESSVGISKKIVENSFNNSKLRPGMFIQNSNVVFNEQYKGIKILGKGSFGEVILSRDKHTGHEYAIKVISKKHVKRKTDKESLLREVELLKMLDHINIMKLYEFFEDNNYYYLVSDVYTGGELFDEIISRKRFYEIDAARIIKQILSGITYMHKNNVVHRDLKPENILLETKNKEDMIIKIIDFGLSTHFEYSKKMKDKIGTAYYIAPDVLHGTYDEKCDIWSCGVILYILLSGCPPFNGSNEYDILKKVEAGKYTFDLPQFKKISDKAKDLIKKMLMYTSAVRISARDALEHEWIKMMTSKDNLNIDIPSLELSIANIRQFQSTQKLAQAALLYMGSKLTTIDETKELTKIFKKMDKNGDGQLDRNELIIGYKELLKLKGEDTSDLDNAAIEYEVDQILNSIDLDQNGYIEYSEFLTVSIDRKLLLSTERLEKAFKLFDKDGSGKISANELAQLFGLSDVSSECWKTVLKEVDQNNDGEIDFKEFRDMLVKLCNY
Chain of Protein kinase 7 (PK7), Plasmodium falciparum 3D7 (PF3D7_0213400) (Q7YTF7 1-343): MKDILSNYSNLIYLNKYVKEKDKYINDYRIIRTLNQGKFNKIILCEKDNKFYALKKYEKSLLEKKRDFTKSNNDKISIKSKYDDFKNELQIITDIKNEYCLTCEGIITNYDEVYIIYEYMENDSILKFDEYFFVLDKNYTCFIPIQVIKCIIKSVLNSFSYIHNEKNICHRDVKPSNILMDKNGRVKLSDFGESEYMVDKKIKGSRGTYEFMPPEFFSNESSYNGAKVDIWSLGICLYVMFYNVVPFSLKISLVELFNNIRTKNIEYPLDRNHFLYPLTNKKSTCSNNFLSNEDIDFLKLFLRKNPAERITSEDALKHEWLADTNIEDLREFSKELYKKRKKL

For `Cc1cc(CNCCCCCCCNCc2cccc([N+](=O)[O-])c2)ccc1O`, the growth inhibition is -5% (inactive) in [1] and 100% (active) in [4]. For the same compound, the inhibition in [2] was 6% (inactive); in experiment [3], -1% (inactive). Moreover, the result in experiment [5], in experiment [6], in [7] and in [8] was inactive.

For the compound `OC(CN1CCN(c2cccc(Cl)c2)CC1)C(c1ccccc1)c1ccccc1` (centres undefined), the growth inhibition was 4% (inactive) in experiment [1] and 85% (active) in [4]. For the same compound, the inhibition in [2] was -2% (inactive); in experiment [3], -2% (inactive); in [10], -4% (inactive). For the same compound, the period change in experiment [9] is -0.085 h (inactive). For the same compound, the fluorescence ratio (interference) in [11] is 0.9 (inactive). Further, the result in experiment [5], in [6], in [7], in [8] and in [14] was inactive. The remaining activity in experiment [12] was 112% (inactive). The AC50 in experiment [13] is 23.5 µM (active). Besides, the fold change in [15] (setting [18]) is 0.897 (inactive) and 1 (inactive); in experiment [15] (setting [19]) it was 0.676 and 0.73. Moreover, the cell count is 8580 and 6630 in experiment [15] (setting [20]); 9570 and 6630 in [15] (setting [21]). Further, the z-score in [16] (MELAS cybrid survival, CellTiter-Glo 48 h, stronger effect = higher value) is -0.304 (inactive); in experiment [16] (Rieske KO mouse fibroblast survival, CellTiter-Glo 72 h), 0.565; in [17] it was -0.82 (inactive).

On to `N#Cc1cccc(NC(=O)Nc2ccc(CC(=O)N3CCc4cc(Cl)c(N5CCN(C/C=C/c6ccccc6)CC5)cc43)cc2)c1`, for which the growth inhibition in experiment [1] was 61% (active); in [4], 91% (active). Moreover, the inhibition in experiment [2] and in experiment [3] was -4% (inactive) each time. In addition, the outcome in experiment [5], in experiment [6], in experiment [7] and in [8] was inactive.

Regarding `COc1ccc(-n2ccnc2SCC(=O)Nc2cc(C)ccc2C)c(OC)c1`, the growth inhibition in experiment [1] was 93% (active); in experiment [4], 94% (active). In addition, the inhibition in experiment [2] is 2% (inactive); in [3] it was -3% (inactive). In addition, the outcome in experiment [5], in experiment [6], in experiment [7] and in [8] was inactive.

On to `CC(C)(C)CN1C(=O)C(c2ccccc2)(c2ccccc2)N=C1N`, for which the growth inhibition in experiment [1] was 94% (active); in experiment [4], 98% (active). In addition, the inhibition is 32% (inactive) in experiment [2] and 1% (inactive) in [3]. The result in experiment [5], in experiment [6], in experiment [7] and in experiment [8] was inactive.

Consider `CC1(C)C(=O)NC2=C1C(=O)C(=O)c1ccccc12`, for which the inhibition is -8% (inactive) in experiment [2] and 1% (inactive) in experiment [3]. In addition, the growth inhibition in experiment [4] was 93% (active). Moreover, the result in [5], in experiment [6], in experiment [7] and in experiment [8] was inactive. Moreover, the remaining activity in experiment [12] was 80.1% (inactive). For the same compound, the fold change in experiment [15] (setting [18]) was 0.672 (active); in experiment [15] (setting [19]), 1.77. Further, the cell count worked out at 1170 in experiment [15] (setting [20]) and 1740 in experiment [15] (setting [21]). Further, the z-score in experiment [17] was -0.705 (inactive).

Turning to `CCNc1cc(C(=O)N[C@@H](Cc2ccccc2)[C@H](O)CNCCc2ccccc2)cc(N2CCCC2=O)c1`, the growth inhibition in experiment [1] was 46% (inactive); in experiment [4], 92% (active). Also, the results for the inhibition in experiment [2] and in [3] were -4% (inactive) and 2% (inactive), respectively. Moreover, the result in experiment [5], in experiment [6], in experiment [7] and in experiment [8] was inactive.

(Values after PubChem BioAssay.)
